Laboratory results reported in the supplement of paper PMC10849652.
Of roughly 8,800 targets only a part is listed; those with a hit were picked by preference. About 0.5% of all pairs of compound and target were hits.

Key:
Assay in all cases: log2 fold change, soluble protein after heating vs DMSO (PISA); higher = thermal stabilisation; K562 lysate, 10 uM; active = over 0.2 and 3.5 SD of the protein, either way, in both replicates (recomputed)
erlotinib = compound: C#Cc1cccc(Nc2ncnc3cc(OCCOC)c(OCCOC)cc23)c1 [erlotinib]
Summary of the method: (§1)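 K562 pellets were dounce-homogenised in PBS pH 7.4 containing 1 mM MgCl2, and the crude extract, at 1 mg/mL protein, was exposed to 10 μM compound for 30 min. Aliquots were heated for 3 min across 48°C-58°C, pooled, brought to 0.5% NP-40 at 4°C and spun at 21,000xg for 90 min, with the supernatant taken as soluble protein. TMTpro 16plex LC-MS/MS with equalised channel sums quantified that protein. Values are log-two fold changes in thermal stability relative to solvent controls, taken from duplicates.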

[1] = compound: C/C(=N\NC(=O)C1=CC(=CC=C1)S(=O)(=O)N2CCOCC2)/C3=C(C=CC(=C3)Cl)O
Summary of the method: as §1

[2] = compound: C1=CC(=CC=C1C2=NC3=C(N2)C=C(C=C3)C(=O)N)OC4=CC=C(C=C4)Cl
Summary of the method: as §1

[3] = compound: C1=CC2=C(C=CC(=C2)/C=C\3/C(=O)NC(=NCC4=CC=CS4)S3)N=C1
Summary of the method: as §1

[4] = compound: C1=CC2=NC=CN=C2C=C1/C=C/3\C(=O)NC(=O)S3
Summary of the method: as §1

[5] = compound: C1=CC=C(C=C1)C2=NC(=C(N2)C3=CC=NC=C3)C4=CC(=C(C=C4)Cl)O
Summary of the method: as §1

[6] = compound: C1=CC=C2C(=C1)C3=NNC4=CC=CC(=C43)C2=O
Summary of the method: as §1

[7] = compound: C1CCN(C1)C(=O)NC2=CC=CC(=C2)NC3=NC=C(C(=N3)NCCC4=CN=CN4)Br
Summary of the method: as §1

[8] = compound: C1CN(CCC1(CC2=CC=C(C=C2)Cl)N)C3=NC=NC4=C3C=CN4
Summary of the method: as §1

IRAK-1-4 Inhibitor I = compound: C1COCCN1CCN2C3=CC=CC=C3N=C2NC(=O)C4=CC(=CC=C4)[N+](=O)[O-] [IRAK-1-4 Inhibitor I]
Summary of the method: as §1

[9] = compound: CC(=O)c1cnc2ccc(-c3cc(Cl)c(O)c(Cl)c3)nc2c1N[C@H]1CC[C@H](CN(C)C)CC1
Summary of the method: as §1

ralimetinib = compound: CC(C)(C)Cn1c(N)nc2ccc(-c3[nH]c(C(C)(C)C)nc3-c3ccc(F)cc3)nc21 [ralimetinib]
Summary of the method: as §1

[10] = compound: CC(C)(O)CC(=O)NCCn1ccc2ncnc(Nc3ccc(Oc4cccc(C(F)(F)F)c4)c(Cl)c3)c21
Summary of the method: as §1

[11] = compound: CC(C)C1=C2N=C(C=C(N2N=C1)NCC3=CC=CC=C3)NCCCCCCN
Summary of the method: as §1

[12] = compound: CC1=C(C(CC(=O)N1)C2=CC=C(C=C2)C(F)(F)F)C(=O)NC3=C(C=C4C(=C3)C=NN4)F
Summary of the method: as §1

[13] = compound: CC1=C(C2=C(C=C1)C(=O)C3=CC=CC=C3N2CCCN)C
Summary of the method: as §1

[14] = compound: CC1=C(C=C(C=C1)NC(=O)C2=CC(=CC=C2)C(C)(C)C#N)NC3=CC4=C(C=C3)N=CN(C4=O)C
Summary of the method: as §1

[15] = compound: CC1=C(C=C(C=C1)NC(=O)C2=CC(=CC=C2)N(C)C)NC(=O)C3=CC=C(C=C3)O
Summary of the method: as §1

[16] = compound: CC1=CC=C(C=C1)SC2=C3C=C(SC3=CN=C2)C(=O)N
Summary of the method: as §1

ibrutinib = compound: C=CC(=O)N1CCC[C@@H](n2nc(-c3ccc(Oc4ccccc4)cc3)c3c(N)ncnc32)C1 [ibrutinib]
Summary of the method: as §1

Measured: log2 fold change

BTK isoform 2 (UniProt Q06187)
Sequence of UniProt Q06187 (Q06187 whole entry, looked up): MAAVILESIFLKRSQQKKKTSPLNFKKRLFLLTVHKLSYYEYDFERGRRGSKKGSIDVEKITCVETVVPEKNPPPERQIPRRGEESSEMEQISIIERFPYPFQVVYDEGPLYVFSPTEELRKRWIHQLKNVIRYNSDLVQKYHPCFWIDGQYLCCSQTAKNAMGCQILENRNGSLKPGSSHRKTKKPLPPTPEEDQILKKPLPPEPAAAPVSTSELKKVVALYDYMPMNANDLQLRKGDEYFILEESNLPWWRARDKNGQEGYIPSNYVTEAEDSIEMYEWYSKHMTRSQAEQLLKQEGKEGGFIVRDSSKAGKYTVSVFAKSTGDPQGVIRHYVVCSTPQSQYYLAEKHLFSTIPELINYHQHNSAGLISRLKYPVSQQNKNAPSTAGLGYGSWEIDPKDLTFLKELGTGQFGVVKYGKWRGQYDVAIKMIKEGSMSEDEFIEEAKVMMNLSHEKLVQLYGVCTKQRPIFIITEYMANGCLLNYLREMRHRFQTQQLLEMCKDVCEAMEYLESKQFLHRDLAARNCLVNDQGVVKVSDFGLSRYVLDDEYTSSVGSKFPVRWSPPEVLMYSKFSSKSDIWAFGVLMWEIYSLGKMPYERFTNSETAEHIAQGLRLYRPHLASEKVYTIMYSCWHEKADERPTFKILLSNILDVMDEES
inactive: erlotinib 0.002 | [1] 0.017 | [2] -0.046 | [3] 0.031 | [4] 0.025 | [5] -0.005 | [6] -0.05 | [7] 0.077 | [8] -0.052 | IRAK-1-4 Inhibitor I -0.017 | [9] 0.012 | ralimetinib 0.014 | [10] 0.02 | [11] -0.01 | [12] 0.005 | [13] -0.032 | [14] 0.055 | [15] 0.042 | [16] -0.011

CEP152 (UniProt O94986)
inactive: erlotinib -0.011 | [1] -0.043 | [2] 0.142 | [3] -0.1 | [4] 0.139 | [5] 0.099 | [6] 0.123 | [7] -0.07 | [8] 0.073 | IRAK-1-4 Inhibitor I 0.086 | ibrutinib -0.077 | ralimetinib 0.144 | [10] -0.092 | [11] -0.062 | [12] -0.04 | [13] -0.071 | [14] 0.095 | [15] -0.067

C18orf25 (UniProt Q96B23)
Sequence of UniProt Q96B23 (Q96B23 whole entry, looked up): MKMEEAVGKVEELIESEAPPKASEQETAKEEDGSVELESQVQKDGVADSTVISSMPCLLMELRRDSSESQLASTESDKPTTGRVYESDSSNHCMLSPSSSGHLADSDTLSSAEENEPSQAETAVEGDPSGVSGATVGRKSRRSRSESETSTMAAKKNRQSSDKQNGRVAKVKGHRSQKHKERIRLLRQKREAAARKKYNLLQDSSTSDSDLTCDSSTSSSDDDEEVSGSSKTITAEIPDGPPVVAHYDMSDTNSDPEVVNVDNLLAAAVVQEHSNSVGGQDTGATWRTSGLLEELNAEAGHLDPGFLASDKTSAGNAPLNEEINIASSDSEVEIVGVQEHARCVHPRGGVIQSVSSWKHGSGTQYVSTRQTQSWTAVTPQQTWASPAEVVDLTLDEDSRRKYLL
active: [10] -0.276
inactive: erlotinib -0.025 | [1] -0.315 | [2] -0.086 | [3] 0.015 | [4] 0.001 | [5] 0.003 | [6] 0.004 | [7] 0.005 | [8] 0.029 | IRAK-1-4 Inhibitor I 0.114 | ibrutinib 0.114 | [9] 0.026 | ralimetinib 0 | [11] -0.038 | [12] 0.073 | [13] -0.008 | [14] 0.04 | [15] -0.091 | [16] -0.065

CAMK2B (UniProt Q13554)
Sequence of UniProt Q13554 (Q13554 whole entry, looked up): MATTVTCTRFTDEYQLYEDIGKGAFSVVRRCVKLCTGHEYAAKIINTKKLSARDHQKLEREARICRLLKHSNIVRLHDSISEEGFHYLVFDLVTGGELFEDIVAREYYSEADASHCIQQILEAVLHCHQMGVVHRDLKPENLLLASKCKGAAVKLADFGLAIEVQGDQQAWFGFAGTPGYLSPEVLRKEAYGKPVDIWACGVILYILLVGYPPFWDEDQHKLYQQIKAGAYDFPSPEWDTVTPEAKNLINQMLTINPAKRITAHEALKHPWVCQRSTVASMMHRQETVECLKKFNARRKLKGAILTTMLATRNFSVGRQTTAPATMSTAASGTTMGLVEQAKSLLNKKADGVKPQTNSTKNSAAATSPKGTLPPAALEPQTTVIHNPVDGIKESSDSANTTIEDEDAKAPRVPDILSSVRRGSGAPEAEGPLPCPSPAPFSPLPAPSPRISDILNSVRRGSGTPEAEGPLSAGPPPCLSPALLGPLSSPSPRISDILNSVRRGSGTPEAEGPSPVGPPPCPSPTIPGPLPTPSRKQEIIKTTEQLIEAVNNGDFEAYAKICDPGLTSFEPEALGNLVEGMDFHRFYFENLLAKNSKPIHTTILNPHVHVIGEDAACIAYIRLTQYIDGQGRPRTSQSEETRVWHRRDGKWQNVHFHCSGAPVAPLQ
inactive: erlotinib 0.037 | [1] 0.086 | [2] -0.067 | [3] -0.039 | [4] -0.068 | [5] -0.069 | [7] 0.011 | [8] -0.034 | IRAK-1-4 Inhibitor I 0.087 | ibrutinib 0.092 | [9] 0.023 | ralimetinib 0.028 | [10] 0.045 | [11] 0.075 | [12] -0.035 | [13] -0.018 | [14] -0.005 | [15] 0.046 | [16] -0.032

BRAF (UniProt P15056)
active: [14] 0.65
inactive: erlotinib -0.05 | [1] -0.101 | [2] -0.04 | [3] 0.013 | [4] -0.008 | [6] 0 | [7] -0.007 | [8] 0.027 | IRAK-1-4 Inhibitor I -0.005 | ibrutinib 0.29 | ralimetinib 0.008 | [11] 0.032 | [12] 0.004 | [13] -0.111 | [16] -0.021

C8orf37 (UniProt Q96NL8)
Sequence of UniProt Q96NL8 (Q96NL8 whole entry, looked up): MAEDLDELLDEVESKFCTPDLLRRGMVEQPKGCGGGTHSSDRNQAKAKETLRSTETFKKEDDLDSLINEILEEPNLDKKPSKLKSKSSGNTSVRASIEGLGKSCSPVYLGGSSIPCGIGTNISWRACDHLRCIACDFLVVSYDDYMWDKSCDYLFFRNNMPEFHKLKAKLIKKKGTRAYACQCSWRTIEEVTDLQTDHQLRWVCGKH
inactive: erlotinib -0.006 | [1] -0.174 | [2] 0.029 | [3] -0.064 | [4] 0.005 | [5] 0.001 | [6] 0.037 | [7] -0.067 | [8] 0.007 | IRAK-1-4 Inhibitor I -0.047 | ibrutinib 0.214 | [9] -0.037 | ralimetinib -0.004 | [10] 0.031 | [11] -0.038 | [13] -0.006 | [14] 0.089 | [15] 0.031 | [16] -0.089

BRD3 (UniProt Q15059)
inactive: erlotinib -0.005 | [1] 0.084 | [2] -0.065 | [3] 0.004 | [4] -0.033 | [6] -0.013 | [7] -0.001 | [8] 0.036 | ibrutinib -0.011 | [9] 0.04 | [11] 0.095 | [12] -0.054 | [13] -0.033 | [14] 0.059 | [16] -0.074

CCDC186 (UniProt Q7Z3E2)
inactive: erlotinib -0.018 | [1] 0.026 | [2] 0.01 | [3] 0.007 | [4] -0.03 | [5] -0.009 | [6] -0.027 | [7] -0.039 | [8] 0.007 | IRAK-1-4 Inhibitor I 0.016 | ibrutinib 0.024 | [9] -0.025 | ralimetinib -0.001 | [10] -0.056 | [11] -0.086 | [12] 0.006 | [13] 0.021 | [14] -0.016 | [15] 0 | [16] -0.023

BCORL1 isoform 3 (UniProt Q5H9F3)
inactive: erlotinib 0.002 | [1] -0.015 | [2] 0.15 | [3] -0.117 | [5] 0.004 | [6] -0.115 | [7] -0.114 | [8] -0.005 | ralimetinib -0.07 | [10] 0.075 | [11] 0.074 | [13] 0.001 | [14] -0.321 | [15] -0.01

ATXN2 (UniProt F8WB05)
inactive: erlotinib 0.073 | [1] -0.082 | [2] 0.09 | [3] -0.191 | [4] -0.063 | [5] -0.011 | [6] -0.083 | [7] -0.036 | [8] 0.055 | IRAK-1-4 Inhibitor I -0.157 | ibrutinib -0.538 | [9] -0.104 | ralimetinib 0 | [10] 0.033 | [11] 0.037 | [13] 0.006 | [14] 0.119 | [15] -0.044 | [16] 0.048

ATF7IP2 (UniProt Q5U623)
Sequence of UniProt Q5U623 (Q5U623 whole entry, looked up): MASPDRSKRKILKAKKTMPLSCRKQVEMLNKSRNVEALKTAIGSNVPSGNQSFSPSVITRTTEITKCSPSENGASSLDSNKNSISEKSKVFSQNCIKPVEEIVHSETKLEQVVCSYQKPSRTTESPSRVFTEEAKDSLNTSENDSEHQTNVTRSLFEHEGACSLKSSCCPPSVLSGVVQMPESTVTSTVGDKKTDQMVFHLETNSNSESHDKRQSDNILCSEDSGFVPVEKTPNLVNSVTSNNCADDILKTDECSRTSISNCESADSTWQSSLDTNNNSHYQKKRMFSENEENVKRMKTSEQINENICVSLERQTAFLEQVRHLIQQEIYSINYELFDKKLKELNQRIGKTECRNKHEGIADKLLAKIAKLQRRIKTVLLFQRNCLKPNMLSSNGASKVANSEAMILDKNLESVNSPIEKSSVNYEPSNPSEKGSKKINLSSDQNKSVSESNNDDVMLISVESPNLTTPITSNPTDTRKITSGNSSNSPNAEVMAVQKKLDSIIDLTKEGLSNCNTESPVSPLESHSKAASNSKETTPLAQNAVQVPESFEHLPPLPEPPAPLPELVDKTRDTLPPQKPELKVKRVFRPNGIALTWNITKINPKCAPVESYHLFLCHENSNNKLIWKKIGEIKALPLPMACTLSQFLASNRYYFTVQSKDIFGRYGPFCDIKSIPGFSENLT
inactive: erlotinib 0.012 | [1] -0.034 | [2] 0.086 | [3] 0.026 | [4] -0.069 | [5] -0.027 | [6] -0.132 | IRAK-1-4 Inhibitor I 0.027 | ibrutinib 0.054 | [9] -0.03 | ralimetinib 0.045 | [10] -0.201 | [11] 0.058 | [12] -0.056 | [14] 0.097 | [15] -0.04 | [16] -0.088

AVEN (UniProt Q9NQS1)
inactive: erlotinib 0.111 | [1] 0.077 | [2] -0.205 | [3] -0.079 | [4] 0.183 | [5] 0.06 | [6] 0.055 | [7] -0.023 | [8] -0.013 | IRAK-1-4 Inhibitor I -0.096 | ibrutinib -0.03 | ralimetinib -0.061 | [10] -0.079 | [11] 0.055 | [12] 0.009 | [13] 0.027 | [14] 0.1 | [15] -0.08

ATP11A (UniProt P98196)
Sequence of UniProt P98196 (P98196 whole entry, looked up): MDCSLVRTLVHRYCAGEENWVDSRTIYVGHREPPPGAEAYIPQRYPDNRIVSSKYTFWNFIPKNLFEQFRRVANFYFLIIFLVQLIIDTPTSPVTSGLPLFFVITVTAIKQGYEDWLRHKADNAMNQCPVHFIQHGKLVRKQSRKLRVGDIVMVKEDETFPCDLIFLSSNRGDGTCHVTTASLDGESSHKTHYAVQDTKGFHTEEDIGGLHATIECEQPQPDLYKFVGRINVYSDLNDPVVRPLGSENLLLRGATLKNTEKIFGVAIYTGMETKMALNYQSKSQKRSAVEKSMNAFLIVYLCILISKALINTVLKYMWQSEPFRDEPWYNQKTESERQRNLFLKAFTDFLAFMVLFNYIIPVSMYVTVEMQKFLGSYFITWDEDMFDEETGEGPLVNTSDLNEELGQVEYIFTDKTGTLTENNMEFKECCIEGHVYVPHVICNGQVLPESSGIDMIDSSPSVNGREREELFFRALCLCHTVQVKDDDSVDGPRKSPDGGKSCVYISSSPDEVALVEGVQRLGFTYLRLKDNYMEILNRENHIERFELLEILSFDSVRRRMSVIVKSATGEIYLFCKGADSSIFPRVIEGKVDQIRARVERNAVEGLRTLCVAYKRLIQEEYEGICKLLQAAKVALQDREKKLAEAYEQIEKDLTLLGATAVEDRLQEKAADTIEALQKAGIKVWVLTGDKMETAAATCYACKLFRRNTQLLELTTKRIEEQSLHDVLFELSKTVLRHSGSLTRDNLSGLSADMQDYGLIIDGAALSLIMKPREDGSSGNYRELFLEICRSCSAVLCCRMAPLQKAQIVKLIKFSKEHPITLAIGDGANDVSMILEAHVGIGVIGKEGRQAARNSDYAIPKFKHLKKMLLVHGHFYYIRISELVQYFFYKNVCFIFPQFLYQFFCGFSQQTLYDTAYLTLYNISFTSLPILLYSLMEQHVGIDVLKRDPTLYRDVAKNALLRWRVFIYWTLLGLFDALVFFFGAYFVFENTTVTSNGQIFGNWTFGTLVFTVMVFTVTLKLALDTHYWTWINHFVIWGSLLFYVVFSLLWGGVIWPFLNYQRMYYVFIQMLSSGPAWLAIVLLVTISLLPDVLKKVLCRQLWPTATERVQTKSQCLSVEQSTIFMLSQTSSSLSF
inactive: erlotinib -0.003 | [1] -0.067 | [2] -0.033 | [3] -0.011 | [4] -0.022 | [5] 0.016 | [6] 0.102 | [7] -0.005 | [8] -0.015 | IRAK-1-4 Inhibitor I 0.087 | ibrutinib -0.02 | [9] 0.091 | ralimetinib 0.122 | [10] -0.046 | [11] -0.017 | [12] -0.019 | [13] -0.065 | [14] -0.006 | [15] -0.074 | [16] 0.02

C16orf70 (UniProt Q9BSU1)
Sequence of UniProt Q9BSU1 (Q9BSU1 whole entry, looked up): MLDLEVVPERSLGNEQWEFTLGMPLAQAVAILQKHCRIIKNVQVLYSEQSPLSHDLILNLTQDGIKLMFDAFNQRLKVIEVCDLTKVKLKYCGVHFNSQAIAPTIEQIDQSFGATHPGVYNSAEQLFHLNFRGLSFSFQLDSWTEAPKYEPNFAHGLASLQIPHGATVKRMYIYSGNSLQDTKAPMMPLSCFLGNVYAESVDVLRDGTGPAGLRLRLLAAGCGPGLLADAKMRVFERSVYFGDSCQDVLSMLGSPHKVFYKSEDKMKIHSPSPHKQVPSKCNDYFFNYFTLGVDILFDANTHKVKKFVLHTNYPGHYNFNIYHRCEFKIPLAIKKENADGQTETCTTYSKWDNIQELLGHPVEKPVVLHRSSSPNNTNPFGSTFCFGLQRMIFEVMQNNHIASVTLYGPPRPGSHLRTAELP
active: [3] 0.271
inactive: erlotinib 0.023 | [1] 0.194 | [2] -0.06 | [4] 0.033 | [5] -0.128 | [6] -0.193 | [7] 0.016 | [8] 0.055 | IRAK-1-4 Inhibitor I -0.021 | ibrutinib -0.048 | [9] -0.011 | ralimetinib 0.034 | [10] 0.031 | [11] -0.068 | [13] -0.043 | [14] 0 | [15] 0.058 | [16] -0.024

C1orf131 isoform 5 (UniProt Q8NDD1)
inactive: erlotinib -0.006 | [1] -0.094 | [2] 0.051 | [3] -0.058 | [5] -0.013 | [6] -0.001 | [7] -0.062 | [8] -0.011 | IRAK-1-4 Inhibitor I 0.067 | [9] 0.041 | ralimetinib 0.06 | [10] -0.056 | [11] 0.028 | [12] -0.016 | [13] -0.071 | [14] 0.08 | [15] 0.025 | [16] -0.043

CDK5 (UniProt Q00535)
Sequence of UniProt Q00535 (Q00535 whole entry, looked up): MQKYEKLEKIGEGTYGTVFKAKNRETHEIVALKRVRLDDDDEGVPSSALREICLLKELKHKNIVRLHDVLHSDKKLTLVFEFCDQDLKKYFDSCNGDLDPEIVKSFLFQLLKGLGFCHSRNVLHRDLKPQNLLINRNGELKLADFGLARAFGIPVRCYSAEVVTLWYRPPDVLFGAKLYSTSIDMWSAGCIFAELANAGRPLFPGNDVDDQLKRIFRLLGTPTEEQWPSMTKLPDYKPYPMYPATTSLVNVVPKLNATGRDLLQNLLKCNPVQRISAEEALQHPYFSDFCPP
inactive: erlotinib -0.018 | [1] -0.065 | [2] 0.126 | [3] -0.041 | [4] -0.023 | [5] 0.01 | [7] 0.367 | [8] 0.004 | IRAK-1-4 Inhibitor I 0.033 | ibrutinib 0.015 | ralimetinib 0.004 | [10] -0.023 | [11] -0.032 | [12] -0.034 | [13] -0.006 | [14] -0.052 | [15] 0.023 | [16] -0.058
active: [9] 0.53

CEP41 (UniProt Q9BYV8)
inactive: erlotinib -0.068 | [1] -0.125 | [2] 0.006 | [3] -0.007 | [4] 0.016 | [6] 0.019 | [7] -0.035 | [8] 0.03 | ibrutinib 0.014 | [9] 0.045 | [11] 0.021 | [12] -0.025 | [13] 0.095 | [14] 0.011 | [16] -0.031

CEBPZOS (UniProt A8MTT3)
Sequence of UniProt A8MTT3 (A8MTT3 whole entry, looked up): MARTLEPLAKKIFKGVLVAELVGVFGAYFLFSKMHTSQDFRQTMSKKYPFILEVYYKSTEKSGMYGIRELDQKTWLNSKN
inactive: erlotinib -0.038 | [1] 0.013 | [2] 0.004 | [3] 0.003 | [5] -0.014 | [6] 0.006 | [7] -0.011 | [8] 0.005 | IRAK-1-4 Inhibitor I -0.015 | [9] 0.02 | ralimetinib 0.035 | [10] 0.022 | [11] -0.047 | [12] -0.054 | [13] 0.04 | [14] 0.112 | [15] -0.032 | [16] 0.012

C3orf33 (UniProt Q6P1S2)
Sequence of UniProt Q6P1S2 (Q6P1S2 whole entry, looked up): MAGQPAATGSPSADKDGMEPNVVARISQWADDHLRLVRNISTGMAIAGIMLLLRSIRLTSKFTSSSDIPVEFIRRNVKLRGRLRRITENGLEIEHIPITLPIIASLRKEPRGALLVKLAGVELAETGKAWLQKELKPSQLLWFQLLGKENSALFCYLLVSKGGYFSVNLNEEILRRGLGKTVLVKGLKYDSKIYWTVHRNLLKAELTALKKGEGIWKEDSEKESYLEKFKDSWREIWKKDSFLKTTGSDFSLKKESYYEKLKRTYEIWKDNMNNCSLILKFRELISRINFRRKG
inactive: erlotinib 0.195 | [1] -0.205 | [2] 0.209 | [3] -0.124 | [4] 0.068 | [5] 0.032 | [6] 0.123 | IRAK-1-4 Inhibitor I -0.281 | ibrutinib -0.045 | [9] -0.084 | ralimetinib 0.17 | [10] 0.012 | [11] -0.001 | [12] 0.046 | [13] -0.031 | [14] 0.117 | [15] -0.205 | [16] 0.008
